The source of these data is PubChem BioAssay (Tox21).

A short description of assay [1]: Nuclear factor erythroid 2-related factor 2/antioxidant responsive element (Nrf2/ARE) small molecule agonists: qHTS cell viability counter screen in human keratinocytes (AID 1919968; active = well fitted curve in the direction sought with a large enough effect in the repeat runs; an effect the other way counts as inactive or inconclusive; also: nearly all actives have a fitted effect of over 55% in size; also: potency is read from the fitted curve at half-maximal effect). The method, boiled down: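 Measured as CellTiter-Fluor fluorescence, this readout tracks cytotoxicity in the same wells as the ARE-luciferase screen. HaCaT reporter cells (1,500/well) received compounds after a 5 h pre-incubation and were exposed for 23 h.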
Background: In qHTS, concentration-response curves come from the screen itself.

Assay [2] concerns the target Gonadotropin-releasing hormone receptor (Homo sapiens) (UniProt P30968). The assay can be described thus: Human gonadotropin-releasing hormone receptor (GnRHR) small molecule agonists, calcium flux assay in GnRHR-HEK293 cells (AID 1920063). Also: nearly all actives have a fitted effect of over 35% in size. Also: potency is read from the fitted curve at half-maximal effect. Summed up: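 Fluorescence kinetics (480 nm excitation, 540 nm emission; 3 min, 1 s steps) report calcium mobilisation in human GnRHR-HEK293 cells in agonist mode. Dye incubation: 1 h, 37 C.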
For orientation: Calcium flux is commonly read through the fluorescence of an indicator in the cells.

The nature of assay [3]: G protein-coupled receptor (GPCR) small molecule agonists, calcium flux assay: HEK293 wild type cell line counter screen (AID 1920065). Summed up: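 Readout: fluorescence at 480 nm excitation/540 nm emission, sampled at 1 s intervals for 3 min. Cells had been cultured 18 h, then dye-loaded 1 h at 37 C before compound or ATP addition.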
Assay [4] can be described thus: p53 small molecule agonists, cell-based qHTS assay with human liver microsomes (AID 1963577). The method, boiled down: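 Fluorescence of the beta-lactamase reporter in p53RE-bla cells, detected with LiveBLAzer substrate (2 h, room temperature, dark), served as the read-out after 16 h compound exposure at 37 C with human liver microsomes and NADPH, each 0.5 mg/mL final.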

A short description of assay [5]: p53 small molecule agonists, cell-based qHTS assay with rat liver microsomes (AID 1963578). Summed up:
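Cells carrying a p53 response element–beta-lactamase reporter were plated and rested 5 h, then dosed with compound in DMSO plus rat liver microsomes and NADPH, each at 0.5 mg/mL final. After 16 h at 37 C, LiveBLAzer substrate was added for 2 h.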

Assay [6] can be described thus: p53 small molecule agonists, cell-based qHTS assay with human liver microsomes: qHTS cell viability counter screen (AID 1963579). Also: nearly all actives have a fitted effect of over 45% in size. Summed up:
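Cytotoxicity counter screen: p53RE-bla, 4,000 cells/well; 5 h settle, 37 C/5% CO2; cpd + HLM 0.5 mg/mL + NADPH 0.5 mg/mL (final); 16 h, 37 C; CellTiter-Glo, 30 min RT, luminescence.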

Assay [7] is described as follows: p53 small molecule agonists, cell-based qHTS assay with rat liver microsomes: qHTS cell viability counter screen (AID 1963580). Also: nearly all actives have a fitted effect of over 45% in size. Also: potency is read from the fitted curve at half-maximal effect. Summed up: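 p53RE-bla HCT-116 cells were exposed 16 h at 37 C to compounds with rat liver microsomes (0.5 mg/mL) and NADPH (0.5 mg/mL). Viability was measured in the same wells as ATP content by CellTiter-Glo luminescence.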
Assay [8] can be described thus: p53 small molecule agonists, cell-based qHTS assay: qHTS cell viability counter screen (AID 1963581). Also: nearly all actives have a fitted effect of over 45% in size. Also: potency is read from the fitted curve at half-maximal effect. The method, boiled down:
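In the same plates used for the p53 bla reporter, HCT-116 cells given compounds for 16 h at 37 C received CellTiter-Glo; luminescence was recorded 30 min later at room temperature.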

Assay [9] is described as follows: p53 small molecule agonists, cell-based qHTS assay (AID 1963582; active = well fitted activation curve with a large enough effect in the signal ratio in the repeat runs, not every such curve was filed as active; the % refers to the signal ratio). Summed up: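 Compounds are pin-transferred in DMSO onto p53RE-bla cells and incubated 16 h at 37 C. The B/G FRET beta-lactamase substrate is then applied for 2 h at RT and fluorescence recorded.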
For assay [10], the target named is 5-hydroxytryptamine receptor 2A (Homo sapiens) (UniProt P28223). Description: 5-hydroxytryptamine receptor 2A (HTR2A) small molecule antagonists, cell-based qHTS assay (AID 1963586). Also: nearly all actives have a fitted effect of over 45% in size. Summed up:
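Antagonist-mode intracellular calcium assay: DOI (4 nM) added after 5 min compound pre-incubation at room temperature to dye-loaded HTR2A-CHO cells. Fluorescence followed for 3 min, sampled every second.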

Assay [11] has the same target. Description: 5-hydroxytryptamine receptor 2A (HTR2A) small molecule agonists, cell-based qHTS assay (AID 1963587). Also: nearly all actives have a fitted effect of over 30% in size. Also: potency is read from the fitted curve at half-maximal effect. Summed up: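 CHO cells stably expressing human HTR2A, plated 18 h, loaded with calcium dye 1 h at 37 C. Agonist mode: compounds added and intracellular calcium fluorescence recorded kinetically for 2 min at 1 sec intervals.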
Assay [12] concerns the target Muscarinic acetylcholine receptor M1 (Homo sapiens) (UniProt P11229). The assay can be described thus: Cholinergic receptor muscarinic 1 (CHRM1) small molecule antagonists, cell-based qHTS assay (AID 1963588). Also: nearly all actives have a fitted effect of over 40% in size. Also: potency is read from the fitted curve at half-maximal effect. Summed up: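 CHRM1-CHO calcium-flux assay, antagonist mode. Cells were seeded 18 h, dye-loaded 1 h at 37 C and given compound for 5 min at RT, then acetylcholine was added at 50nM. FDSS fluorescence was read 3 min; 15 concentrations, three runs.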

Assay [13] shares this target. The assay can be described thus: Cholinergic receptor muscarinic 1 (CHRM1) small molecule agonists, cell-based qHTS assay (AID 1963589). Also: nearly all actives have a fitted effect of over 35% in size. Summed up:
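Each compound was tested at 15 concentrations across three independent runs on dye-loaded CHO cells stably expressing human CHRM1, reading intracellular calcium fluorescence kinetically at 1 sec intervals.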

A short description of assay [14]: cAMP Responsive Elements (CRE) small molecule agonists, cell-based qHTS assay (AID 1963590). Summed up:
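Cell line: CRE-bla HEK 293T; medium DMEM/10% dialyzed FBS/0.1 mM NEAA/1 mM pyruvate/25 mM HEPES; 3 h compound exposure; beta-lactamase FRET readout after 2 h substrate loading at RT.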

The nature of assay [15]: cAMP Responsive Elements (CRE) small molecule antagonists, cell-based qHTS assay (AID 1963591; active = well fitted inhibition curve with a large enough effect in the signal ratio in the repeat runs, not every such curve was filed as active; the % refers to the signal ratio). The method, boiled down:
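Inhibition of NKH477-driven (0.25 uM final) CRE-beta-lactamase signal in HEK293T cells, 3 h compound exposure at 37 °C, detected by FRET substrate fluorescence.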

Assay [16] addresses D(2) dopamine receptor (Homo sapiens) (UniProt P14416). The assay can be described thus: Dopamine D2 receptor (DRD2) small molecule agonists, cell-based qHTS assay (AID 1963594). Also: nearly all actives have a fitted effect of over 35% in size. Also: potency is read from the fitted curve at half-maximal effect. The method, boiled down:
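HEK293 cells stably expressing human DRD2, pre-treated with PDE inhibitor Ro20-1724 (0.1 mM final) and compound 10 min at room temperature, then stimulated with NKH477 (200nM […]) for 30 min. cAMP read by HTRF (665/620 nm).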

In assay [17] the target is KiSS-1 receptor (Homo sapiens) (UniProt Q969F8). The assay can be described thus: Human kisspeptin (KISS1R) small molecule agonists, calcium flux assay in KISS1R-HEK293 cells (AID 1920064; active = well fitted curve in the direction sought with a large enough effect in the repeat runs; an effect the other way counts as inactive or inconclusive). The method, boiled down: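 Measures KISS1R agonism through calcium-sensitive dye fluorescence in stably transfected HEK293 cells, read for 3 min after pin-tool compound delivery; 15-point titrations in triplicate.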
Chain of KiSS-1 receptor (Homo sapiens) (Q969F8 whole entry, looked up): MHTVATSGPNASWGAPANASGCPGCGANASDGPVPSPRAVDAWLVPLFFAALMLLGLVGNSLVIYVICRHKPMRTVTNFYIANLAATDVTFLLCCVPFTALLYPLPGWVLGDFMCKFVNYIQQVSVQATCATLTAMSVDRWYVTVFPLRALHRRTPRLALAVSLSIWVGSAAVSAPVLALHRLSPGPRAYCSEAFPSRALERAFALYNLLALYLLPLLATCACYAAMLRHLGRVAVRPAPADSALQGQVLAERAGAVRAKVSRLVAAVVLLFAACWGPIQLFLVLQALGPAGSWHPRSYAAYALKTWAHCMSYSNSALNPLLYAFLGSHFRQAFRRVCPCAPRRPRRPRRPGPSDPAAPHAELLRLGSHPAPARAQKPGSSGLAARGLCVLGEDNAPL

In assay [18] the target is Beta-2 adrenergic receptor (Homo sapiens) (UniProt P07550). Description: Adrenergic beta2 receptor (ADRB2) small molecule antagonists, cell-based qHTS assay (AID 1963592). Also: nearly all actives have a fitted effect of over 50% in size. Also: potency is read from the fitted curve at half-maximal effect. As to activity change, negative = inhibition: series mostly up to about 92 µM. The method, boiled down: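 Cells (CHO, stable ADRB2 overexpression) incubated 18-20hr at 37C; compounds added from DMSO; agonist mix (1nM isoproterenol, 100uM IBMX, 25uM Ro-20-1724) added; 0.5hr RT; d2-cAMP and anti-cAMP-cryptate added; 1hr RT; 665/615 nm read.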
Chain of Beta-2 adrenergic receptor (Homo sapiens) (P07550 whole entry, looked up): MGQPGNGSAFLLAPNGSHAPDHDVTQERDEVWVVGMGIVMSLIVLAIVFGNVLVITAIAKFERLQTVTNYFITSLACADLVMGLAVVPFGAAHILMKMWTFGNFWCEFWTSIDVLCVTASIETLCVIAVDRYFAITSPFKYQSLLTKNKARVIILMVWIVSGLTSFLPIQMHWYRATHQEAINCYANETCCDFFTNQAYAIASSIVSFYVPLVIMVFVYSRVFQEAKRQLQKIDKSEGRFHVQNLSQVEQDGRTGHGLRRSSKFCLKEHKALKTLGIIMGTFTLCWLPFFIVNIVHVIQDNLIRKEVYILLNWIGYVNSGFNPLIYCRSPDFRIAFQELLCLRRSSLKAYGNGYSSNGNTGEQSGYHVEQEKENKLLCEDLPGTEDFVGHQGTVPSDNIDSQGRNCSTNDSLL

For assay [19], the target named is D(2) dopamine receptor (Homo sapiens) (UniProt P14416). The assay can be described thus: Dopamine D2 receptor (DRD2) small molecule antagonists, cell-based qHTS assay (AID 1963595; active = well fitted inhibition curve with a large enough effect in the signal ratio in the repeat runs, with a control signal flat; the % refers to the signal ratio; also: potency is read from the fitted curve at half-maximal effect). Summed up:
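HEK293 cells stably expressing DRD2 were preincubated with 0.1 mM Ro20-1724, then with compound for 10 min at room temperature. Cells were stimulated with 200 nM NKH477 plus 12 nM quinpirole for 30 min, and cAMP was read by HTRF.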

Assay [20] addresses Beta-2 adrenergic receptor (Homo sapiens) (UniProt P07550). The assay can be described thus: Adrenergic beta2 receptor (ADRB2) small molecule agonists, cell-based qHTS assay (AID 1963593). Also: potency is read from the fitted curve at half-maximal effect.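 As to activation: CHO cells stably overexpressing human ADRB2.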 The method, boiled down:
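CHO cells stably over-expressing ADRB2 were plated overnight at 37C, then dosed with compounds plus a stimulation mix containing 100uM IBMX and 25uM Ro-20-1724 for 0.5hr at room temperature. cAMP was measured by HTRF competition, 1hr.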

Structures are written as SMILES. Unmarked numbers belong to inactive results. Inconclusive results are not listed. The source made the active and inactive calls. Unless noted, calls follow the shape of the full dose curve.
% is scaled to controls: 0 for no effect and ±100 for the full control effect.

Chain of Gonadotropin-releasing hormone receptor (Homo sapiens) (P30968 whole entry, looked up): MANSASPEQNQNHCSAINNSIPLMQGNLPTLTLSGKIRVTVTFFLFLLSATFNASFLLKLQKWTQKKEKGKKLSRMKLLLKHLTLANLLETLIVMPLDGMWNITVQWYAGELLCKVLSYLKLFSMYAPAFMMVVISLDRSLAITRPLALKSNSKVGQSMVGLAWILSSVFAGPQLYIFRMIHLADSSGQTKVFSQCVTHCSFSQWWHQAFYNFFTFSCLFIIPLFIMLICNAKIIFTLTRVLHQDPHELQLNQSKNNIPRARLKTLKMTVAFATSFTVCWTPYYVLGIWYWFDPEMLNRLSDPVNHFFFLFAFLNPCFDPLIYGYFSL
Chain of D(2) dopamine receptor (Homo sapiens) (P14416 whole entry, looked up): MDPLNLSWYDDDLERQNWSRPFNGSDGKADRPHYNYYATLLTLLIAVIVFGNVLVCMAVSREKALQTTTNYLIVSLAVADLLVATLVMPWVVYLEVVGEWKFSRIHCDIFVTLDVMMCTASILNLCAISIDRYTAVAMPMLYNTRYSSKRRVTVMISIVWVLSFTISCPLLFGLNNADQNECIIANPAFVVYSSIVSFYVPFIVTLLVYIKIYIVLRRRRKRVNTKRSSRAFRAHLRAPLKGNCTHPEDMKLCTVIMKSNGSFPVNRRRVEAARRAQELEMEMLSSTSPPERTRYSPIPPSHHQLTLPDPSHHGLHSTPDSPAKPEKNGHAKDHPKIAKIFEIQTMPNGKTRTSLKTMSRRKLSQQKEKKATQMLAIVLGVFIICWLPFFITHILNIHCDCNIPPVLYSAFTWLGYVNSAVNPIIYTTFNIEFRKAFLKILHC
Chain of Muscarinic acetylcholine receptor M1 (Homo sapiens) (P11229 whole entry, looked up): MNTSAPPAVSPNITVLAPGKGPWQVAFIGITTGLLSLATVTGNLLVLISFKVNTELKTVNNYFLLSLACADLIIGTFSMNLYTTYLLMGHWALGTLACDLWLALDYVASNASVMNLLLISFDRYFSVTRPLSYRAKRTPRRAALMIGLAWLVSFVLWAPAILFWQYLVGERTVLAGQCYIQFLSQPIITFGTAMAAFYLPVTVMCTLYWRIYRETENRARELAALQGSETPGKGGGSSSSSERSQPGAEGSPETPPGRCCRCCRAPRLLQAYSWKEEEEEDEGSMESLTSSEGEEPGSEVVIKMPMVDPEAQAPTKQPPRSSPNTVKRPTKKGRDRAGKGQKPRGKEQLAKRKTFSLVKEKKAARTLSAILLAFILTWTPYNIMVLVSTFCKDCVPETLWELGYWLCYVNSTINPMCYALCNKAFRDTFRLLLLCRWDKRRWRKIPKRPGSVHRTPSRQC
Chain of 5-hydroxytryptamine receptor 2A (Homo sapiens) (P28223 whole entry, looked up): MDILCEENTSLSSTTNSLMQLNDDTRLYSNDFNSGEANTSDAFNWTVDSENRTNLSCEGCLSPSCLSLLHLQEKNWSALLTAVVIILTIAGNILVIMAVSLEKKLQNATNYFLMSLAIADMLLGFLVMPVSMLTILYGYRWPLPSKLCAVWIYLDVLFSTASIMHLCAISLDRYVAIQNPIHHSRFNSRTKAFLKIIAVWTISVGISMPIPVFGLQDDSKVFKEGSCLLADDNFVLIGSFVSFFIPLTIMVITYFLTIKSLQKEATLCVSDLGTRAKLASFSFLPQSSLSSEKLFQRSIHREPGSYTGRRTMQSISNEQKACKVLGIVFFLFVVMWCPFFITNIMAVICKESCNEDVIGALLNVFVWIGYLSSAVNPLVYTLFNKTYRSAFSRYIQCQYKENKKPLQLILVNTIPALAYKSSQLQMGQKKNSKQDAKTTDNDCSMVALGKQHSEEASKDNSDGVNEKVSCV

Regarding `Clc1ccc2ccccc2c1`, the Potency entry in assay [1], in assay [2], in assay [3], in assay [4], in [5] and in [6] was “inactive” throughout. For the same compound, the Potency result in assay [7], in assay [8], in [9], in assay [10], in [11] and in assay [12] was “inactive” throughout. Besides, the Potency entry in assay [13], in assay [14], in assay [15] and in assay [16] was “inactive” throughout.

As to `COc1ccc(OC)c(CC(C)N)c1` (stereo not drawn), the Potency entry in [1], in assay [2], in assay [17], in [3], in assay [6] and in assay [7] was “inactive” in each case. In addition, the Potency entry in assay [8], in assay [12], in assay [13], in [14], in [15] and in assay [16] was “inactive” in each case. In addition, the Potency entry in [19] is “inactive”. Moreover, the Potency in assay [18] was 65.6 µM (active).

Take `NNC(=O)c1cccnc1`: the Potency entry in assay [1], in [2], in [17], in [4], in assay [5] and in [6] was “inactive” throughout. Moreover, the Potency result in assay [7], in assay [8], in assay [9], in assay [10], in assay [11] and in assay [12] was “inactive” throughout. Further, the Potency entry in [13], in assay [14], in [15], in assay [18], in assay [16] and in assay [19] was “inactive” in each case.

Consider `[F][Sn]([c]1ccccc1)([c]1ccccc1)[c]1ccccc1`, for which the Potency in [1] was 0.864 µM (active); in assay [2] it was 34.7 µM (active); in assay [7] it was 11.5 µM (active); in assay [8], 2.89 µM (active); in assay [11] it was 30.9 µM (active); in [19] it was 2.73 µM (active). Further, the Potency result in [17], in assay [4], in [10], in assay [18], in assay [20] and in assay [16] was “inactive” throughout.

On to `CCCN(CCC)CCc1c[nH]c2ccccc12`, for which the Potency result in assay [1], in assay [2], in assay [17], in [4], in assay [5] and in assay [6] was “inactive” each time. Besides, the Potency entry in assay [7], in assay [8], in assay [12], in assay [13], in [18] and in assay [20] was “inactive” throughout. Further, the Potency entry in [19] is “inactive”. Moreover, in assay [16], the Potency was 21.4 µM (active).

Take `CC(=O)[O-].CC(=O)[O-].CC(=O)[O-].[Sb+3]`: the activity change, negative = cytotoxicity is 0.851% [at 3.27 µM] in [1], 0.868% [at 2.33 µM] in assay [6], -3.59% [at 2.33 µM] in [7] and 11.8% [at 2.33 µM] in assay [8]. Further, in [2], the activity change was 0.655% [at 2.04 µM, hits give high values]. Besides, the activation is 14% [at 2.72 µM] in [17]; -0.454% [at 2.04 µM] in assay [3]; -0.154% [at 2.72 µM] in assay [13]; -0.0591% [at 3.27 µM] in assay [14]; 0.942% [at 3.27 µM] in [16]. For the same compound, the activity, negative = inhibition in assay [12] is 9.52% [at 2.17 µM]. The values for the activity change, negative = inhibition in assay [15], in assay [18] and in [19] were -4.85% [at 3.27 µM], -10.7% [at 3.27 µM] and -1.4% [at 3.28 µM], respectively.

As for `O.O.O.O.O.O.O.O=S(=O)([O-])[O-].[Co+2]`, the Potency result in [1], in assay [2], in [17], in [3], in assay [6] and in [7] was “inactive” throughout. Further, the Potency result in assay [8], in [11], in [12], in assay [13], in [14] and in assay [15] was “inactive” throughout. Further, the Potency result in [18] and in assay [19] was “inactive” in each case.

Take `C[C@]12CC[C@H]3[C@@H](CCC4=CC(=O)CC[C@@H]43)[C@@H]1CC[C@@H]2OC(=O)CCc1ccco1`: the Potency entry in assay [1], in assay [2], in assay [17], in [4], in [6] and in assay [8] was “inactive” each time. The Potency result in assay [10], in assay [11] and in assay [13] was “inactive” throughout. The results for the Potency in assay [12] and in [20] were 1.3 µM (active) and 2.98 µM (active), respectively.
